# Data from PubChem BioAssay (NCATS).
# Inconclusive results are not listed. Where a call stands in place of a potency, no number is given. Values without a mark were called inactive. The source made the active and inactive calls. Calls follow the shape of the dose curve; as a rule, active = well fitted cell-killing curve with a large enough effect; inconclusive = small, poorly fitted or top-dose-only effect, or effect the other way; inactive = flat fitted curve, though single readings scatter.
# What was measured:
# Assay in all cases: Primary qHTS to identify gynecologic anti-cancer compounds using libraries of approved drugs and bioactive compounds (AID 1345084); also: nearly all actives have a fitted effect of over 55% in size
# [1] = test system: C33A; settings: Gynecologic cancer cell panel viability, ATPlite luminescence, 48 h; series mostly up to 57.5 µM
# In short: (§1)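 Cells, 1,000 per well, plated 16 h, then exposed 48 h at 37 C to compounds. Viability by ATPlite luminescence after 15 min at room temperature.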
# [2] = test system: CASKI; settings: Gynecologic cancer cell panel viability, ATPlite luminescence, 48 h; series mostly up to 57.5 µM
# In short: as §1
# [3] = test system: Es-2; settings: Gynecologic cancer cell panel viability, ATPlite luminescence, 48 h; series mostly up to 57.5 µM
# In short: as §1
# [4] = test system: HeLa; settings: Gynecologic cancer cell panel viability, ATPlite luminescence, 48 h; series mostly up to 57.5 µM
# In short: as §1
# [5] = test system: Hek293T; settings: Gynecologic cancer cell panel viability, ATPlite luminescence, 48 h, control line for the selectivity index; series mostly up to 57.5 µM
# In short: as §1
# [6] = test system: JEG-3; settings: Gynecologic cancer cell panel viability, ATPlite luminescence, 48 h; series mostly up to 57.5 µM
# In short: as §1
# [7] = test system: OV90; settings: Gynecologic cancer cell panel viability, ATPlite luminescence, 48 h; series mostly up to 57.5 µM
# In short: as §1
# [8] = test system: PA-1; settings: Gynecologic cancer cell panel viability, ATPlite luminescence, 48 h; series mostly up to 57.5 µM
# In short: as §1
# [9] = test system: SKOV3; settings: Gynecologic cancer cell panel viability, ATPlite luminescence, 48 h; series mostly up to 57.5 µM
# In short: as §1
# [10] = test system: Tov-21-G; settings: Gynecologic cancer cell panel viability, ATPlite luminescence, 48 h; series mostly up to 57.5 µM
# In short: as §1
# [11] = test system: Tov112D; settings: Gynecologic cancer cell panel viability, ATPlite luminescence, 48 h; series mostly up to 57.5 µM
# In short: as §1
# Potency is read from the fitted curve at half-maximal effect.
compound,measurement,setting,value
CC(C)C(C(=O)N(C)C(C)C(N)=O)N(C)C(=O)C1CCCN1C(=O)/C=C/C=C/C(O)C(C)O (stereo not drawn),Potency,[1],inactive
same,Potency,[2],inactive
same,Potency,[3],inactive
same,Potency,[4],inactive
same,Potency,[5],inactive
same,Potency,[6],inactive
same,Potency,[7],inactive
same,Potency,[8],inactive
same,Potency,[9],inactive
same,Potency,[10],inactive
same,Potency,[11],inactive
CC(C)=CCC/C(C)=C/CO[C@@H]1O[C@H](CO)[C@@H](OC(=O)/C=C/c2ccc(O)cc2)[C@H](O[C@@H]2O[C@@H](C)[C@H](O)[C@@H](O)[C@H]2O)[C@H]1O,Potency,[1],inactive
same,Potency,[2],inactive
same,Potency,[3],inactive
same,Potency,[4],inactive
same,Potency,[5],inactive
same,Potency,[6],inactive
same,Potency,[7],inactive
same,Potency,[8],inactive
same,Potency,[9],inactive
same,Potency,[10],inactive
same,Potency,[11],inactive
CC1C(=O)OCC2=CCN3CCC(OC(=O)C(C)(O)C1(C)O)C23 (stereo not drawn),Potency,[1],inactive
same,Potency,[2],inactive
same,Potency,[3],inactive
same,Potency,[4],inactive
same,Potency,[5],inactive
same,Potency,[6],inactive
same,Potency,[7],inactive
same,Potency,[8],inactive
same,Potency,[9],inactive
same,Potency,[10],inactive
same,Potency,[11],inactive
CC1=C(/C=C/C(C)=C\C=C\C(C)=C/C(=O)O)C(C)(C)CCC1,Potency,[1],inactive
same,Potency,[2],inactive
same,Potency,[3],inactive
same,Potency,[4],inactive
same,Potency,[5],inactive
same,Potency,[6],inactive
same,Potency,[7],inactive
same,Potency,[8],inactive
same,Potency,[9],inactive
same,Potency,[10],inactive
same,Potency,[11],inactive
C=C1CCC[C@]2(C)CC[C@@H](C(=C)C(=O)O)[C@H](O)[C@@H]12,Potency,[1],inactive
same,Potency,[2],inactive
same,Potency,[3],inactive
same,Potency,[4],inactive
same,Potency,[5],inactive
same,Potency,[6],inactive
same,Potency,[7],inactive
same,Potency,[8],inactive
same,Potency,[9],inactive
same,Potency,[10],inactive
same,Potency,[11],inactive
OC/C=C/C=C/[C@H]1Cc2cc(O)cc(O)c2O1,Potency,[1],inactive
same,Potency,[2],inactive
same,Potency,[3],inactive
same,Potency,[4],inactive
same,Potency,[5],inactive
same,Potency,[6],inactive
same,Potency,[7],inactive
same,Potency,[8],inactive
same,Potency,[9],inactive
same,Potency,[10],inactive
same,Potency,[11],inactive
COc1ccc([C@H]2CNC(=O)C2)cc1OC1CCCC1,Potency,[1],inactive
same,Potency,[2],inactive
same,Potency,[3],inactive
same,Potency,[4],inactive
same,Potency,[5],inactive
same,Potency,[6],inactive
same,Potency,[7],inactive
same,Potency,[8],inactive
same,Potency,[9],inactive
same,Potency,[10],inactive
same,Potency,[11],inactive
O=C(Nc1ccc(S(=O)(=O)Nc2ccccc2Cl)c(Cl)c1)c1ccccn1,Potency,[1],inactive
same,Potency,[2],inactive
same,Potency,[3],inactive
same,Potency,[4],inactive
same,Potency,[5],inactive
same,Potency,[6],inactive
same,Potency,[7],inactive
same,Potency,[8],inactive
same,Potency,[9],inactive
same,Potency,[10],inactive
same,Potency,[11],inactive
CCOC(=O)c1sc(NC(=O)[C@H](C(C)C)n2c(=O)[nH]c3ccccc3c2=O)nc1C,Potency,[1],inactive
same,Potency,[2],inactive
same,Potency,[3],inactive
same,Potency,[4],inactive
same,Potency,[5],inactive
same,Potency,[6],inactive
same,Potency,[7],inactive
same,Potency,[8],inactive
same,Potency,[9],inactive
same,Potency,[10],inactive
same,Potency,[11],inactive
C/C1=C\CCC(C)CCO[C@@H]2O[C@H](CO[C@@H]3OC[C@H](O)[C@H](O)[C@H]3OC1=O)[C@@H](O)[C@H](O)[C@H]2O (stereo partly drawn),Potency,[1],inactive
same,Potency,[2],inactive
same,Potency,[3],inactive
same,Potency,[4],inactive
same,Potency,[5],inactive
same,Potency,[6],inactive
same,Potency,[7],inactive
same,Potency,[8],inactive
same,Potency,[9],inactive
same,Potency,[10],inactive
same,Potency,[11],inactive
C=C1C[C@]23C[C@H]1CC[C@H]2[C@@]12CC[C@H](O)[C@@](C)(C(=O)O1)[C@H]2[C@@H]3C(=O)O,Potency,[1],inactive
same,Potency,[2],inactive
same,Potency,[3],inactive
same,Potency,[4],inactive
same,Potency,[5],inactive
same,Potency,[6],inactive
same,Potency,[7],inactive
same,Potency,[8],inactive
same,Potency,[9],inactive
same,Potency,[10],inactive
same,Potency,[11],inactive
CC(=O)O[C@@H]1[C@H](O[C@@H]2O[C@@H](CO)[C@H](O)[C@H]2O)[C@@H](O[C@@H]2O[C@@H](C)[C@H](O[C@@H]3OC[C@@H](O)[C@H](O)[C@H]3O)[C@@H](O)[C@H]2O)[C@H](OC(=O)[C@]23CCC(C)(C)C[C@H]2C2=CCC4[C@@]5(C)CC[C@H](O[C@@H]6O[C@H](C(=O)O)[C@@H](O)[C@H](O)[C@H]6O[C@@H]6O[C@H](CO)[C@H](O)[C@H](O)[C@H]6O)[C@@](C)(C=O)C5CC[C@@]4(C)[C@]2(C)CC3)O[C@@H]1C (stereo partly drawn),"activity change, negative = cytotoxicity",[1],4.84% [at 6.55 µM]
same,"activity change, negative = cytotoxicity",[2],4.57% [at 6.55 µM]
same,"activity change, negative = cytotoxicity",[3],4.09% [at 6.55 µM]
same,"activity change, negative = cytotoxicity",[4],11.1% [at 6.55 µM]
same,"activity change, negative = cytotoxicity",[5],2.65% [at 6.55 µM]
same,"activity change, negative = cytotoxicity",[6],11.6% [at 6.55 µM]
same,"activity change, negative = cytotoxicity",[7],12.8% [at 6.55 µM]
same,"activity change, negative = cytotoxicity",[8],11.1% [at 6.55 µM]
same,"activity change, negative = cytotoxicity",[9],0% [at 6.55 µM]
same,"activity change, negative = cytotoxicity",[10],4.85% [at 6.55 µM]
same,"activity change, negative = cytotoxicity",[11],12.7% [at 6.55 µM]
O=C(O)/C=C/c1ccc(-c2ccc(O)c(C34CC5CC(CC(C5)C3)C4)c2)cc1,Potency,[1],1580 nM (active)
same,Potency,[2],1780 nM (active)
same,Potency,[3],631 nM (active)
same,Potency,[4],8910 nM (active)
same,Potency,[5],2000 nM (active)
same,Potency,[6],2820 nM (active)
same,Potency,[7],10000 nM (active)
same,Potency,[8],2240 nM (active)
same,Potency,[9],631 nM (active)
same,Potency,[10],794 nM (active)
same,Potency,[11],1410 nM (active)
